Results on two compounds are retold here after PubChem BioAssay AID720550 (National Center for Advancing Translational Sciences (NCATS), 2013).

Inconclusive results are not listed. The source made the active and inactive calls. Calls come from the whole dose curve; as a rule, active = well fitted curve in the direction sought with a large enough effect; inconclusive = small, poorly fitted or top-dose-only effect, or another doubt; inactive = no such curve, though single readings can be large or run the other way.

The assay can be described thus: qHTS for Inhibitors of Bloom's syndrome helicase (BLM): Thiazole Orange DNA Binding Counterscreen for SAR. From the text: Human RecQ DNA helicases participate in maintenance of genome stability and DNA repair. While other types of helicases have been explored as targets for drug development, members of the RecQ family have remained less well characterized. Mutations of the Bloom helicase gene have been associated with the rare human genetic disease called Bloom syndrome. […] Moreover, identified inhibitors can be used in cells and animal models to examine the consequences of inhibition on the survival of cancer cells where it has been shown that BLM plays an important role.
A fluorescence-based, biochemical assay in 1536 well format was developed to evaluate inhibition of BLM DNA unwinding activity. This assay was used to screen the MLPCN library. The resulting compounds were subjected to orthogonal and secondary biochemical assays to triage the initial hits, to classify compounds based on mode of action and to derive structure activity relationships (SARs) of candidate effectors. The Thiazole Orange (ThO) DNA binding (TO-binding) is used to eliminate inhibitors that operate via nonspecific DNA binding. […]
Compounds were added to a 4 uL mixture of 50 nM DNA and 100 nM ThO via pintool transfer. The fluorescence signal (excitation 480 nm, emission 530 nm) was measured after 15 min incubation at room temperature using the ViewLux CCD imager.

Turning to `N#Cc1ccc(NC(=O)Nc2nnc(-c3ccncc3)s2)cc1Cl`, the outcome was inactive.
Under `N#Cc1ccc(NC(=O)Nc2nnc(-c3ccncc3)s2)cc1C(F)(F)F` stands “inactive”.
